For 95 compounds, inhibition results are on record in PubChem BioAssay AID588727 (Southern Research Specialized Biocontainment Screening …, 2011).

Each structure is given as a SMILES string. Screen size: about 350,000 compounds; about 450 (0.13%) were called active. How the calls were made is not given here. Not all results are given here. Measured potencies and affinities stand elsewhere. Where a SMILES comes first, the peptide text is derived from it. [ ]: non-standard residue; d: D form.

A short description of the experiment: inhibitors of VEEV TC-83 cytopathic effect, confirmation, Vero cells (AID 588727). The conditions noted are these: VEEV TC-83 cytopathic effect inhibition, at 20 µM.
Setting [1] is: stronger effect = higher value unless noted.
[2] abbreviates: measured here: 10K pilot screen inhibition, stronger effect = higher value.

For the compound `CCOC(=O)CNC(=O)CSc1nc(C(C)C)nc2c1cnn2-c1ccccc1`, the inhibition under setting [1] is 8.46% (inactive).

For the compound `COc1ccc(-c2cc(=O)oc3cc(OC(C)C(=O)NCCCn4ccnc4)ccc23)cc1` (configuration not stated), the inhibition under setting [1] was 1.83% (inactive).

With `CCCc1nc2c(=O)n(C)c(=O)[nH]c2n1CCC`, the inhibition under setting [1] was 0.72% (inactive).

As to `CCn1c(=O)c2[nH]c(SC)nc2n(CC)c1=O`, the inhibition under setting [1] is 1.13% (inactive).

On to `COc1ccccc1-c1ccc2c(c1)O[C@@H](CN(C)C(=O)Nc1cccc(F)c1)[C@H](C)CN([C@H](C)CO)S2(=O)=O`, for which the inhibition under setting [1] is 5.59% (inactive).

Regarding `O=C(N/N=C(/CC(=O)c1cccs1)C(F)(F)F)c1ccc(O)cc1`, the inhibition under setting [1] is 0.06% (inactive).

On to `O=C(N/N=C(\CC(=O)c1cccs1)C(F)(F)F)c1cccnc1`, for which the inhibition entry under setting [1] is “inactive”.

For the compound `CCOCCn1c(CN2CCN(c3cccc(Cl)c3)CC2)nc2c1c(=O)n(C)c(=O)n2C`, under setting [1], the inhibition entry was “inactive”.

As to `COc1ccc(N2CCN(C(=O)c3cc(=O)c4cc(Cl)ccc4o3)CC2)cc1`, the inhibition under setting [1] is 0.39% (inactive).

As for `Nc1ccc(C(=O)OCc2nc3ccccc3[nH]2)cc1`, under setting [1], the inhibition is 2.64% (inactive).

`COC(=O)c1ccc(C(=O)OCc2nc3cc4ccccc4cc3[nH]2)cc1`: the inhibition under setting [1] is 0.06% (inactive).

For `COc1ccc(CN(CC(=O)NCc2ccc(F)cc2)C(=O)c2csnn2)cc1`, the inhibition under setting [1] was 1.52% (inactive).

Take `COc1ccc(NC(=O)c2nc[nH]c2C(=O)NCC(=O)OC(C)(C)C)cc1`: the inhibition under setting [1] is 3.26% (inactive).

Regarding `Cc1cccc(C(=O)NNC(=S)NC(=O)c2ccccc2)c1`, the inhibition under setting [1] is 46.7% (inactive).

Turning to `O=C(NNC(=S)NC(=O)c1cccs1)c1ccc(O)cc1`, the inhibition under setting [1] is 3.95% (inactive).

`Cc1ccc(C(=O)NNC(=O)c2ccco2)cc1`: the inhibition under setting [1] is 1.42% (inactive).

Consider `Cc1cccc(C(=O)NC(=S)NCc2ccccc2)c1`, for which, under setting [1], the inhibition was 2.47% (inactive).

For the compound `Cc1ccc(C(=O)NC(=S)NNC(=O)c2ccccc2)cc1`, the inhibition under setting [1] was 0.96% (inactive).

For `Cc1cccc(C(=O)NC(=S)NNC(=O)c2cccs2)c1`, the inhibition result under setting [1] is “inactive”.

Turning to `O=C(NNC(=S)NC(=O)c1ccco1)c1ccc(F)cc1`, the inhibition under setting [1] was 0.7% (inactive).

As for `O=C(NNC(=S)NC(=O)c1ccccc1)c1ccc(O)cc1`, the inhibition under setting [1] is 4.47% (inactive).

For `COc1ccccc1NC(=O)C1CCN(S(=O)(=O)c2cccc3nonc23)CC1`, the inhibition under setting [1] is 9.33% (inactive).

For the compound `CCOC(=O)c1ccc(NC(=O)CSc2nnc(CNc3ccc(OC)cc3)n2C)cc1`, the inhibition under setting [1] was 0.98% (inactive).

Turning to `O=C(c1ccc(N2CCOCC2)c([N+](=O)[O-])c1)N1CCCCC1`, the inhibition under setting [1] was 2.47% (inactive).

As to `CC1CC(C)CN(CCCNC(=O)CN2C(=O)c3cccnc3Oc3ccccc32)C1` (configuration not stated), under setting [1], the inhibition entry was “inactive”.

Take `O=C(CCC(=O)OCC(=O)c1ccc([N+](=O)[O-])cc1)Nc1ccccc1Cl`: the inhibition entry under setting [1] is “inactive”.

On to `CCOc1ccc(CN2CCN(Cc3cn(CC)nc3C)CC2CCO)cc1` (configuration not stated), for which the inhibition entry under setting [1] was “inactive”.

On to `CCOC(=O)c1sc2nc(C)nc(Nc3ccc(OC)cc3)c2c1C`, for which, under setting [1], the inhibition is 3.17% (inactive).

`COc1ccc(C(=O)Nc2ccccc2C(=O)N2CCCCCC2)cc1OC`: under setting [1], the inhibition was 5.61% (inactive).

Consider `CN1CCN(CCC(=O)Nc2ccc(C3CCCC3)cc2)CC1`, for which the inhibition under setting [1] is 4.6% (inactive).

In the case of `O=C(Nc1ccc(N2CCN(C(=O)c3ccco3)CC2)cc1)c1cccnc1Cl`, the inhibition (stronger effect = higher value) is 0.8% (inactive) and the inhibition under setting [2] came to 1.86%.

On to `COc1ccc(C)cc1NC(=O)C1CCN(C(=O)Cc2ccccc2)CC1`, for which the inhibition under setting [1] was 0.59% (inactive).

Take `COc1ccc(C(=O)NNC(=S)NC(=O)c2ccc(OC)cc2)cc1`: the inhibition under setting [1] is 2.82% (inactive).

Regarding `COc1ccc(C(=O)NC(=S)NNC(=O)COc2ccccc2)cc1`, the inhibition under setting [1] is 1.92% (inactive).

Regarding `COc1ccccc1C(=O)NNC(=S)NC(=O)c1sc2ccccc2c1Cl`, the inhibition under setting [1] was 4.48% (inactive).

`Cc1cccc(C(=O)NC(=S)NNC(=O)COc2c(C)cccc2C)c1`: the inhibition under setting [1] is 1.29% (inactive).

Take `O=C(COc1ccccc1)NNC(=S)NC(=O)c1ccccc1`: under setting [1], the inhibition is 52.2% (inactive).

Turning to `COc1ccc(C(=O)NC(=S)NNC(=O)c2ccc(C)cc2)cc1`, the inhibition under setting [1] was 50.1% (inactive).

For `COc1ccccc1C(=O)NC(=S)NNC(=O)c1sc2ccccc2c1Cl`, the inhibition under setting [1] was 0.8% (inactive).

Regarding `Cc1cccc(C)c1OCC(=O)NNC(=S)NC(=O)C1CC1`, the inhibition under setting [1] is 9.29% (inactive).

Take `CCCc1nnc(NC(=O)CNc2ccc(F)cc2)s1`: the inhibition under setting [1] was 1.71% (inactive).

For `CN(C)c1ccc(CNC(=O)c2cc(S(=O)(=O)N3CCCC3)cn2C)cc1`, the inhibition (stronger effect = higher value) was 0.58% (inactive) and the inhibition under setting [2] stood at 0.765%.

In the case of `Cc1ccc(C)c(S(=O)(=O)N/N=C/c2ccc(N3CCOCC3)cc2)c1`, the inhibition under setting [1] was 13% (inactive).

In the case of `COc1ccc(-c2nnc(SCc3cccc(C)c3)n2N)cc1`, under setting [1], the inhibition was 1.8% (inactive).

As to `O=c1n(Cc2ccccc2Cl)nc2n1-c1ccccc1SC2`, under setting [1], the inhibition is 1.6% (inactive).

On to `CN1CCN(NC(=O)c2cn(-c3ccccc3)nc2-c2cccc(Br)c2)CC1`, for which the inhibition under setting [1] is 4.96% (inactive).

Consider `COc1ccc(C(=O)NC(=S)NCCc2ccccc2)cc1`, for which the inhibition result under setting [1] is “inactive”.

In the case of `O=C(CCc1ccccc1)NNC(=S)NC(=O)c1ccccc1`, the inhibition under setting [1] is 8.58% (inactive).

For the compound `O=C(NC(=S)NNC(=O)c1cc2ccccc2cc1O)c1ccco1`, the inhibition under setting [1] is 35.8% (inactive).

Regarding `COc1ccc(C(=O)NNC(=S)NC(=O)c2ccco2)cc1`, the inhibition under setting [1] is 3.21% (inactive).

Regarding `CC1CCN(c2ccc(C(=O)OCC(=O)NCCN3C(=O)CSC3=O)cc2[N+](=O)[O-])CC1`, the inhibition under setting [1] was 2.94% (inactive).

Turning to `Nc1nc(=O)n(C2CCCO2)cc1Br` (configuration not stated), under setting [1], the inhibition result was “inactive”.

For `CCCCn1nnnc1SCC(=O)NCc1ccco1`, under setting [1], the inhibition is 0.76% (inactive).

With `CCOc1ccc(CCNC(=O)CCc2nnc3ccc(N4CCOCC4)nn23)cc1OCC`, the inhibition under setting [1] is 0.04% (inactive).

For the compound `CCN(CC(=O)Nc1ccc(NC(C)=O)cc1)C(=O)C12CC3CC(CC(Cl)(C3)C1)C2`, the inhibition entry under setting [1] is “inactive”.

On to `Cn1cc(C(=O)Nc2ccc(Cl)c(Cl)c2)cn1`, for which the inhibition under setting [1] is 0.63% (inactive).

For the compound `O=C(NC(Cc1c[nH]c2ccccc12)C(=O)Nc1ccc(OC(F)(F)F)cc1)c1cccs1` (configuration not stated), under setting [1], the inhibition was 11.9% (inactive).

`O=C(NC(Cc1c[nH]c2ccccc12)C(=O)N/N=C/c1ccc(Cl)cc1)c1cccs1` (configuration not stated): under setting [1], the inhibition is 6% (inactive).

Consider `O=C(Nc1ccc(F)c([N+](=O)[O-])c1)c1cccs1`, for which, under setting [1], the inhibition is 0.78% (inactive).

As for `O=C(NC(Cc1c[nH]c2ccccc12)C(=O)O)c1cccs1` (configuration not stated), under setting [1], the inhibition is 0.43% (inactive).

Take `Cc1cc(C)nc(N2C(=O)CC(C(=O)O)NC2=NCCc2c[nH]c3ccccc23)n1` (configuration not stated): the inhibition result under setting [1] is “inactive”.

With `COc1ccc(/C=N/NC(=O)c2c(-c3ccccc3)noc2C)cc1`, the inhibition under setting [1] is 1.23% (inactive).

As to `COc1cc2nc(N(CCCN(C)C)C(=O)c3ccc(S(=O)(=O)N4CCc5ccccc54)cc3)sc2cc1OC`, the inhibition under setting [1] is 5.52% (inactive).

With `CN(C)CCCN(C(=O)c1ccc(S(=O)(=O)N2CCc3ccccc32)cc1)c1nc2c(Cl)cccc2s1`, the inhibition under setting [1] is 12.6% (inactive).

`O=C(NC1CONC1=O)OCC(Cl)(Cl)Cl` (configuration not stated): the inhibition result under setting [1] was “inactive”.

`CCc1nnc(NC(=O)C2CC(=O)N(Cc3ccco3)C2)s1` (configuration not stated): under setting [1], the inhibition was 2.16% (inactive).

Turning to `Cc1cc(C)c[n+](CC(=O)c2ccc(C)c([N+](=O)[O-])c2)c1`, the inhibition under setting [1] is 0.1% (inactive).

Turning to `Cc1cccc[n+]1CC(=O)c1ccc([N+](=O)[O-])cc1`, under setting [1], the inhibition entry was “inactive”.

With `S=C(N/N=C/c1ccc2ncccc2c1)Nc1ccccc1`, the inhibition under setting [1] was 9.82% (inactive).

Consider `O=C(Nc1ccc2c(c1)CCCN2C(=O)c1cccs1)c1ccccc1`, for which the inhibition under setting [1] is 6.53% (inactive).

As to `COc1ccccc1C(=O)Nc1ccc2c(c1)CCCN2C(=O)c1cccs1`, under setting [1], the inhibition is 4.26% (inactive).

With `CCn1nnnc1SCC(=O)N1CCOCC1`, the inhibition under setting [1] is 0.74% (inactive).

As to `COc1ccc(N2CC(C(=O)N/N=C/c3cc([N+](=O)[O-])ccc3O)CC2=O)cc1` (configuration not stated), the inhibition under setting [1] is 2.03% (inactive).

`CC[C@H](C)[C@@H]1NC(=O)[C@H]([C@@H](C)CC)NC(=O)[C@@H](CC(C)C)NC(=O)[C@H](Cc2ccccc2)NC(=O)[C@H](Cc2ccccc2)NC(=O)[C@@H]2CCCN2C(=O)[C@@H]2CCCN2C(=O)[C@H](C(C)C)NC(=O)[C@H](CC(C)C)NC1=O` (cyclo(FF[dL]IILVPP)): under setting [1], the inhibition entry was “inactive”.

`CCC(C)[C@@H]1NC(=O)N(CCCN2CCCC2=O)C1=O` (some centres not stated): under setting [1], the inhibition was 2.56% (inactive).

In the case of `Cc1ccccc1NC(=O)NCCCN1CCN(C)CC1`, the inhibition under setting [1] is 0.45% (inactive).

As for `Cc1ccccc1NC(=O)NCCN1CC1`, under setting [1], the inhibition result was “inactive”.

Consider `CC(NC(=O)c1cccc(S(=O)(=O)N(C)c2ccccc2)c1)c1cccnc1` (configuration not stated), for which the inhibition under setting [1] was 1.03% (inactive).

Consider `C[N+]1(CCCCSc2ccc(O)cc2)CCCCC1`, for which, under setting [1], the inhibition entry was “inactive”.

Turning to `Cc1ccc(NC(=O)CSc2ccc(-c3ccccn3)nn2)cc1`, the inhibition under setting [1] was 0.64% (inactive).

For the compound `Cc1nnc(SCC(=O)Nc2ncc(Cl)cc2Cl)n1Cc1ccccc1`, under setting [1], the inhibition was 1.6% (inactive).

Turning to `Cn1nnnc1SCC(=O)Nc1ncc(Cl)cc1Cl`, the inhibition under setting [1] is 2.56% (inactive).

As for `CC(C)NC(=O)CSc1nc2ccccc2n1-c1ccccc1`, under setting [1], the inhibition was 3.21% (inactive).

Regarding `CC(C)(C)NC(=O)CSc1nc2ccccc2n1-c1ccccc1`, the inhibition under setting [1] is 7.16% (inactive).

Turning to `Cc1ccc(-n2c(SCC(=O)Nc3cccc(S(N)(=O)=O)c3)nc3ccccc32)cc1`, the inhibition under setting [1] was 2.21% (inactive).

With `O=C(CSc1nnc2ccccn12)Nc1ncc(Cl)cc1Cl`, the inhibition under setting [1] is 3.72% (inactive).

For `CC(C)c1ccc(-c2cc(C(=O)N3N=C(C(F)F)CC3(O)C(F)F)c3ccccc3n2)cc1` (configuration not stated), under setting [1], the inhibition result was “inactive”.

With `O=C1CCC(C(=O)N2CCCCO2)CN1CCc1ccccc1` (configuration not stated), under setting [1], the inhibition was 2.16% (inactive).

For the compound `COc1ccc(C2CN=NC2C(=O)c2ccccc2)cc1` (configuration not stated), under setting [1], the inhibition is 0.98% (inactive).

For the compound `Cc1ccc(/C=N/n2c(-c3cccnc3)n[nH]c2=S)o1`, under setting [1], the inhibition was 0.4% (inactive).

Consider `CC(=O)Nc1ccc(S(=O)(=O)NC2=NCN(c3cccc([N+](=O)[O-])c3)CN2)cc1`, for which the inhibition under setting [1] was 0.07% (inactive).

For the compound `Cc1nn(-c2ccccc2)c2c1C1(C(=O)Nc3ccccc31)N1C(=N2)Sc2ccccc21` (configuration not stated), under setting [1], the inhibition is 1.86% (inactive).

`CCCCCc1ccc(-c2nnc(N)s2)cc1`: the inhibition under setting [1] is 2.86% (inactive).

With `CC1=Nc2cc(C(=O)N3CCCC3)ccc2Sc2ccc(C)cc21`, the inhibition under setting [1] was 1.14% (inactive).

Turning to `CC1=Nc2cc(C(=O)O)ccc2Sc2c(C)ccc(C)c21`, the inhibition under setting [1] is 0.43% (inactive).
